From PubChem BioAssay (EPA / NIEHS) come the findings set out here.

Molecules are shown by their SMILES. Activity calls are given as the source filed them. How the source made its calls: active means hit-call score of the fitted dose curve at least 0.9, where 1 is the maximum; inactive means score below 0.9.

What all share (conditions): mRNA level, 48 h; actives raise or lower the signal
Read-out in experiment [1]: flavin-containing dimethylaniline monooxygenases 3 (FMO3), FMO3 (gene 2328)
As to the kind of experiment: LTEA_HepaRG_FMO3: Life Technologies and Expression Analysis (LTEA) Assay for flavin-containing dimethylaniline monooxygenases 3 (FMO3) using HepaRG (AID 2283453). The essentials: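 Differentiated HepaRG cells in serum-free induction medium, exposed 48 h in duplicate to 8 half-log concentrations up to 100 uM in 0.5% DMSO. FMO3 mRNA by qRT-PCR, normalized to ACTB, GAPDH, POLR2A; bidirectional fit vs DMSO.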

Read-out in experiment [2]: Cytochrome P450 (CYP1A1), CYP1A1 (gene 1543)
Nature of the experiment: LTEA_HepaRG_CYP1A1: Life Technologies and Expression Analysis (LTEA) Assay for Cytochrome P450 (CYP1A1) using HepaRG (AID 2283454). The method in brief:
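Differentiated human HepaRG cells, after 48 h plating, exposed in duplicate for 48 h in serum-free induction medium to 8 half-log concentrations up to 100 uM in 0.5% DMSO. CYP1A1 mRNA by qRT-PCR, normalized to ACTB/GAPDH/POLR2A; bidirectional fit versus DMSO.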

Read-out in experiment [3]: CFLAR gene, CFLAR (gene 8837)
Nature of the experiment: LTEA_HepaRG_CFLAR: Life Technologies and Expression Analysis (LTEA) Assay for CFLAR gene using HepaRG (AID 2283455). The essentials: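 HepaRG, 48 h exposure, 8-pt conc-response (100 uM top, half-log), 0.5% DMSO vehicle, duplicates. CFLAR expression by qRT-PCR; ACTB/GAPDH/POLR2A normalization; gain or loss fit vs DMSO baseline.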

Read-out in experiment [4]: Forkhead box O1 (FOXO1), FOXO1 (gene 2308)
Nature of the experiment: LTEA_HepaRG_FOXO1: Life Technologies and Expression Analysis (LTEA) Assay for Forkhead box O1 (FOXO1) using HepaRG (AID 2283456). The method in brief:
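Readout is FOXO1 transcript level by multiplexed qRT-PCR against three housekeeping genes, curve-fitted in both directions relative to 0.5% DMSO vehicle. Human HepaRG cultures received chemicals for 48 h, up to 100 uM in half-log steps.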

Read-out in experiment [5]: growth arrest and DNA damage 45 (GADD45A), GADD45A (gene 1647)
As to the kind of experiment: LTEA_HepaRG_GADD45A: Life Technologies and Expression Analysis (LTEA) Assay for growth arrest and DNA damage 45 (GADD45A) using HepaRG (AID 2283458). The essentials: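 Cells plated and cultured 48 h, switched to serum-free induction medium, then dosed for 48 h (100 uM top, half-log dilutions, 0.5% DMSO). RNA was isolated and transcript measured by Fluidigm qRT-PCR.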

Read-out in experiment [6]: Forkhead box O3 (FOXO3), FOXO3 (gene 2309)
As to the kind of experiment: LTEA_HepaRG_FOXO3: Life Technologies and Expression Analysis (LTEA) Assay for Forkhead box O3 (FOXO3) using HepaRG (AID 2283459). The essentials: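 HepaRG, 48 h post-dose; 8 conc., half-log from 100 uM, 0.5% DMSO, duplicates; serum-free induction medium. Readout: FOXO3 mRNA, TaqMan qRT-PCR, housekeeping-normalized. Bidirectional curve fit vs DMSO baseline.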

Read-out in experiment [7]: ABC Transporter (ABCB1), ABCB1 (gene 5243)
Nature of the experiment: LTEA_HepaRG_ABCB1: Life Technologies and Expression Analysis (LTEA) Assay for ABC Transporter (ABCB1) using HepaRG (AID 2283460). The method in brief:
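Expression of ABCB1 was quantified by qRT-PCR against three housekeeping genes after human HepaRG cultures received test chemicals for 48 hours. Concentrations spanned eight half-log steps topping at 100 uM in 0.5% DMSO; gain or loss of signal was fitted relative to vehicle.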

Read-out in experiment [8]: ABC Transporter (ABCC3), ABCC3 (gene 8714)
Nature of the experiment: LTEA_HepaRG_ABCC3: Life Technologies and Expression Analysis (LTEA) Assay for ABC Transporter (ABCC3) using HepaRG (AID 2283462). The essentials: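 Differentiated human HepaRG cells exposed 48 h in serum-free induction medium, 0.5% DMSO vehicle, 8-point half-log series to 100 uM in duplicate. ABCC3 mRNA by qRT-PCR, normalised to ACTB, GAPDH, POLR2A; bidirectional fit vs DMSO.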

Read-out in experiment [9]: ABC Transporter (ABCB11), ABCB11 (gene 8647)
As to the kind of experiment: LTEA_HepaRG_ABCB11: Life Technologies and Expression Analysis (LTEA) Assay for ABC Transporter (ABCB11) using HepaRG (AID 2283463). The method in brief: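 ABCB11 transcript levels are read by Fluidigm TaqMan qRT-PCR after 48 h chemical treatment of human HepaRG cells. Concentrations span 100 uM downward in half-log steps with 0.5% DMSO; gain or loss is fitted against DMSO controls.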

Read-out in experiment [10]: ABC Transporter (ABCC2), ABCC2 (gene 1244)
Nature of the experiment: LTEA_HepaRG_ABCC2: Life Technologies and Expression Analysis (LTEA) Assay for ABC Transporter (ABCC2) using HepaRG (AID 2283464). The essentials:
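Differentiated HepaRG cells in serum-free induction medium exposed 48 h to eight half-log concentrations up to 100 uM, 0.5% DMSO, in duplicate. ABCC2 mRNA measured by qRT-PCR (TaqMan, Fluidigm), normalized to ACTB, GAPDH and POLR2A. Fitted in both directions against DMSO.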

Read-out in experiment [11]: Broad substrate specificity ATP-binding cassette transporter ABCG2 (Homo sapiens) (UniProt Q9UNQ0)
As to the kind of experiment: LTEA_HepaRG_ABCG2: Life Technologies and Expression Analysis (LTEA) Assay for ABC Transporter (ABCG2) using HepaRG (AID 2283465). The essentials: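 Read-out is ABCG2 mRNA induction or loss quantified by qRT-PCR after 48 h chemical treatment of human HepaRG cells, normalized to three housekeeping genes. Concentrations reached 100 uM top in half-log steps; fitting was bidirectional against 0.5% DMSO.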

Read-out in experiment [12]: ATP-citrate lyase (ACLY), ACLY (gene 47)
As to the kind of experiment: LTEA_HepaRG_ACLY: Life Technologies and Expression Analysis (LTEA) Assay for ATP-citrate lyase (ACLY) using HepaRG (AID 2283466). The essentials:
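HepaRG, 48 h exposure, 8-pt half-log dilutions (top 100 uM), 0.5% DMSO. Readout: ACLY mRNA, TaqMan qRT-PCR, housekeeping-normalized (ACTB/GAPDH/POLR2A). Bidirectional curve fit vs DMSO.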

Read-out in experiment [13]: Peroxisomal acyl-coenzyme A oxidase 1 (ACOX1) gene, ACOX1 (gene 51)
Nature of the experiment: LTEA_HepaRG_ACOX1: Life Technologies and Expression Analysis (LTEA) Assay for Peroxisomal acyl-coenzyme A oxidase 1 (ACOX1) gene using HepaRG (AID 2283467). The method in brief:
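Measured by qRT-PCR against three housekeeping genes: ACOX1 transcript change in human HepaRG cells after 48 h dosing. Concentrations ran up to 100 uM in half-log steps. Curves were fitted bidirectionally relative to 0.5% DMSO.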

Read-out in experiment [14]: Alkaline Phosphatase, Placental (ALPP) gene, ALPP (gene 250)
Nature of the experiment: LTEA_HepaRG_ALPP: Life Technologies and Expression Analysis (LTEA) Assay for Alkaline Phosphatase, Placental (ALPP) gene using HepaRG (AID 2283468). The method in brief:
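HepaRG cells plated 48 h, then exposed in duplicate for 48 h in serum-free induction medium to 8-point half-log series from 100 uM in 0.5% DMSO. ALPP mRNA by TaqMan qRT-PCR, normalized to ACTB/GAPDH/POLR2A; bidirectional fit versus DMSO.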

Read-out in experiment [15]: Bcl-2 (BAD) gene, BAD (gene 572)
Nature of the experiment: LTEA_HepaRG_BAD: Life Technologies and Expression Analysis (LTEA) Assay for Bcl-2 (BAD) gene using HepaRG (AID 2283469). The essentials: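 BAD transcript change, measured by qRT-PCR against three housekeeping genes and fitted in both directions relative to 0.5% DMSO, after 48 h chemical treatment of human HepaRG liver cells at concentrations up to 100 uM.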

Read-out in experiment [16]: Bcl-2 (BAX) gene, BAX (gene 581)
Nature of the experiment: LTEA_HepaRG_BAX: Life Technologies and Expression Analysis (LTEA) Assay for Bcl-2 (BAX) gene using HepaRG (AID 2283470). The method in brief: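 HepaRG (human liver), 48 h exposure, duplicate wells. 8-pt curve, half-log from 100 uM, 0.5% DMSO. BAX transcript by TaqMan qRT-PCR; ACTB/GAPDH/POLR2A normalization; gain or loss vs DMSO baseline.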

Read-out in experiment [17]: adenosine kinase (ADK) gene, ADK (gene 132)
Nature of the experiment: LTEA_HepaRG_ADK: Life Technologies and Expression Analysis (LTEA) Assay for adenosine kinase (ADK) gene using HepaRG (AID 2283471). The method in brief: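 ADK expression quantified by qRT-PCR, normalised to three housekeeping genes, after 48 h exposure of HepaRG cells to eight concentrations (top 100 uM, half-log steps, duplicate, 0.5% DMSO). Up- or down-regulation fitted relative to vehicle.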

Read-out in experiment [18]: Alpha-fetoprotein (AFP) gene, AFP (gene 174)
Nature of the experiment: LTEA_HepaRG_AFP: Life Technologies and Expression Analysis (LTEA) Assay for Alpha-fetoprotein (AFP) gene using HepaRG (AID 2283472). The essentials: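 HepaRG, single lot; 48 h post-plating -> serum-free induction medium; cpd 8-pt, 100 uM top, half-log, 0.5% DMSO, duplicate, 48 h. RNA -> qRT-PCR AFP, norm ACTB/GAPDH/POLR2A. Bidirectional fit vs DMSO.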

Read-out in experiment [19]: growth arrest and DNA damage 45 (GADD45B), GADD45B (gene 4616)
As to the kind of experiment: LTEA_HepaRG_GADD45B: Life Technologies and Expression Analysis (LTEA) Assay for growth arrest and DNA damage 45 (GADD45B) using HepaRG (AID 2283461). The essentials: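 Differentiated human HepaRG cells in serum-free induction medium exposed 48 h in duplicate to eight concentrations, top 100 uM, half-log steps, 0.5% DMSO. GADD45B mRNA by TaqMan qRT-PCR, normalized to ACTB, GAPDH, POLR2A; bidirectional fit versus DMSO.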

Sequence of Broad substrate specificity ATP-binding cassette transporter ABCG2 (Homo sapiens) (Q9UNQ0 whole entry, looked up): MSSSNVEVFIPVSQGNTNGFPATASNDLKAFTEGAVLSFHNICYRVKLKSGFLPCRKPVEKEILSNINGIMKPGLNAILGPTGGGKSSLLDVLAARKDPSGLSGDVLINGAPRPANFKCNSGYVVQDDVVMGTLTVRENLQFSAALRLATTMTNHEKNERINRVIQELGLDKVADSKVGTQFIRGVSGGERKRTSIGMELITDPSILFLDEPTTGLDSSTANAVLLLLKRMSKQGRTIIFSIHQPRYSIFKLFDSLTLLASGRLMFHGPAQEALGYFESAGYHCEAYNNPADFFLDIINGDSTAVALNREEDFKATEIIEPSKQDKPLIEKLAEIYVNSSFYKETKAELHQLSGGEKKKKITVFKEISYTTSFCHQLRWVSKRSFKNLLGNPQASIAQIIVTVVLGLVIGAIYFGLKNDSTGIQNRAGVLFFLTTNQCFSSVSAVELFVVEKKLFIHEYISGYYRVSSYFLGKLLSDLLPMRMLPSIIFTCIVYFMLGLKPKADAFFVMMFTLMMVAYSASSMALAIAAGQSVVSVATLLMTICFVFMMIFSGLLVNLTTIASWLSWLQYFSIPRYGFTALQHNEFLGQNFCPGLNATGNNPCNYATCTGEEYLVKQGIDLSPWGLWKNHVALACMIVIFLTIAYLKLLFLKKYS

Turning to `ClCCOCCCl`, the compound was classed as inactive in experiment [1], in experiment [2], in experiment [3], in [4], in [5] and in [6]. For the same compound, the compound was called inactive in experiment [7], in [8], in experiment [9], in experiment [10], in experiment [11] and in [12]. Besides, the compound was called inactive in experiment [13], in experiment [14], in experiment [15], in experiment [16], in experiment [17] and in experiment [18].
Take `OCCOCCO`: the outcome in experiment [1], in experiment [2], in [3], in experiment [4], in experiment [5] and in experiment [6] was inactive. For the same compound, the outcome in experiment [7], in experiment [8], in experiment [9], in experiment [10], in experiment [11] and in [12] was inactive. For the same compound, the compound was called inactive in experiment [14], in [15], in experiment [16], in experiment [17] and in experiment [18].
As to `Cc1cccc(N)c1N`, the AC50 (as a rule, the concentration giving half of the maximal activity seen) in [1] is 61.7 µM (active); in experiment [2], 6.92 µM (active); in [3] it was 50 µM (active); in experiment [6], 50 µM (active); in [19] it was 64 µM (active); in experiment [9], 62.6 µM (active). For the same compound, the AC50 in experiment [18] was 81.5 µM (active). Further, the result in experiment [4], in [5], in experiment [8], in experiment [10], in experiment [11] and in experiment [12] was inactive. Further, the compound was classed as inactive in [14], in experiment [15] and in experiment [16].
For `CCC(C)c1ccc(O)cc1` (stereo not given), the result in experiment [1], in experiment [2], in experiment [3], in experiment [4], in experiment [5] and in experiment [6] was inactive. Also, the call in experiment [7], in experiment [19], in experiment [8], in experiment [9], in experiment [10] and in [11] was inactive. Also, the compound was called inactive in [12], in [13], in experiment [14], in experiment [15] and in [18].
On to `COc1cc(C=O)cc2c1[C@H](COC(N)=O)[C@]1(OC(C)=O)ON2C[C@H]2[C@@H]1N2C(C)=O`, for which the AC50 in experiment [1] was 76.5 µM (active); in experiment [2], 4.09 µM (active); in experiment [4], 3.75 µM (active); in experiment [5], 579 nM (active); in experiment [6], 3.8 µM (active); in experiment [7], 24.3 µM (active). In addition, the AC50 in [8] was 9.99 µM (active); in experiment [9] it was 0.38 µM (active); in experiment [15] it was 89.3 µM (active); in experiment [17], 24.6 µM (active); in experiment [18] it was 0.95 µM (active). The outcome in [3], in experiment [10], in [11], in experiment [12], in experiment [14] and in experiment [16] was inactive.
With `CCCCOC(=O)c1ccccc1C(=O)OCc1ccccc1`, the outcome in experiment [1], in experiment [3], in [4], in experiment [5], in experiment [6] and in experiment [19] was inactive. The compound was classed as inactive in [8], in experiment [9], in experiment [10], in experiment [11], in [12] and in experiment [14]. Besides, the outcome in [15], in [17] and in experiment [18] was inactive. Further, in experiment [2], the AC50 was 15.1 µM (active).
As for `CN(C)C(=O)Nc1ccc(Cl)cc1`, the compound was called inactive in experiment [1], in [3], in experiment [4], in experiment [5], in experiment [6] and in [7]. Besides, the result in experiment [19], in experiment [8], in [9], in experiment [10], in experiment [11] and in experiment [12] was inactive. For the same compound, the outcome in experiment [13], in experiment [14], in [15], in experiment [16], in experiment [17] and in experiment [18] was inactive. For the same compound, the AC50 in experiment [2] was 38 µM (active).
